From PubChem BioAssay (Tox21)
Records with an inconclusive call do not appear. A number with no mark means an inactive call. The source made the active and inactive calls. Calls follow the shape of the full dose curve.

Assay: qHTS assay for small molecules that induce genotoxicity in human embryonic kidney cells expressing luciferase-tagged ATAD5 - cell viability (AID 651634); also: nearly all actives have a fitted effect of over 25% in size
Settings: HEK293T ATAD5-luc cells viability, CellTiter-Fluor, 15.5 h; series mostly up to 83.3 µM; activity, negative = cytotoxicity: at the top concentration
Text: National Center for Advancing Translational Sciences [NCATS]
NIH Chemical Genomics Center [NCGC]
U.S. Environmental Protection Agency [EPA]
National Institutes of Environmental Health Sciences [NIEHS]
National Toxicology Program [NTP]
U.S. Food and Drug Administration [FDA]
Enhanced Level of Genome Instability Gene 1 (ELG1; human ATAD5) protein levels increase in response to various types of DNA damage. Using a luciferase reporter-gene tagged with ElG1, a cell-based assay [developed by Kyungjae Myung, NHGRI, NIH] was used to measure the induction of ATAD5 in human embryonic kidney cells (HEK293T). So, increase in luciferase activity can be used to identify the compounds that cause genetic stress. In addition to genotoxicity, these cells were also used to test for cytotoxicity by measuring the protease activity within live cells.
Tox21 Assay Protocol Summary:
For cytotoxicity screening, 2,000 cells in 5 uL/well were dispensed into white, solid-bottom 1536-well plates using a Multidrop Combi (Thermo Scientific) dispenser. Following transfer of 23 nL compound or DMSO vehicle by a pin tool, the plates were incubated 15.5 hr at 37C and 5% CO2. 1 ul CellTiter-Fluor reagent (Promega, Madison, WI) was then added to each plate and following 30 min incubation at 37C, fluorescence intensity was quantified on a ViewLux CCD-based plate reader.
% is scaled to controls: 0 for no effect and ±100 for the full control effect.

Work on `COC=O` yielded an activity, negative = cytotoxicity of 20.8% [at 8.08 µM].

In order of rising “activity, negative = cytotoxicity” value:
1. NC(=O)c1ccccc1C(N)=O  -6.83% [at 95.3 µM]
2. CC(C)CC(C)(C)C  3.56% [at 95.3 µM]
3. COC(=O)C(C)(C)C  8.71% [at 95.3 µM]
4. C=Cc1ccc(C=C)cc1  15% [at 95.3 µM]
5. CC(C)Cc1nccs1  18.7% [at 95.3 µM]
6. O=C(O)COCC(=O)O  22.7% [at 95.3 µM]

In order of rising “activity, negative = cytotoxicity” value:
1. CC1=C(C)C(=O)C(CCCCC#CCCCC#CCO)=C(C)C1=O  -26.1%
2. O=Cc1ccc(Cl)c([N+](=O)[O-])c1  -20.2%
3. CC(C)CCCCCCCOC(=O)c1ccc(C(=O)OCCCCCCCC(C)C)c(C(=O)OCCCCCCCC(C)C)c1  -17.2%
4. CCCCCCCCCCCCCCCCC(=O)O  -14.8%
5. O=C(Cl)c1ccc(F)c(Cl)c1  -11.8%
6. C[C@H](CN1CCCC1)C(=O)c1ccc(C(F)(F)F)cc1  -10.8%
7. CCCc1nc(C)c2c(=O)[nH]c(-c3cc(S(=O)(=O)N4CCN(CC)CC4)ccc3OCC)nn12  -10.6%
8. CC(CN=Cc1ccccc1O)N=Cc1ccccc1O (stereo not given)  -10.6%
9. CC1(C)CC(=O)CC(C)(C)N1  -7.72%
10. Cc1c(-c2cccnc2)c2ccccc2n1CCCCC(=O)O  -3.38%
11. CO[C@@H]1[C@@H](O[C@@H]2O[C@H](C)[C@@H](O[C@H]3C[C@@](C)(O)[C@@H](O)[C@H](C)O3)[C@H](N(C)C)[C@H]2O)[C@@H](CC=O)C[C@@H](C)[C@@H](O[C@@H]2CC[C@H](N(C)C)[C@@H](C)O2)/C=C/C=C/C[C@@H](C)OC(=O)C[C@H]1OC(C)=O  -1.89%
12. CC(C)(C)NCC(O)COc1ccc(NC(=O)NC2CCCCC2)cc1 (stereo not given)  2.88%
13. CC(C)(C(=O)O)c1ccc(C(O)CCCN2CCC(C(O)(c3ccccc3)c3ccccc3)CC2)cc1 (stereo not given)  5.2%
14. C1=COCCC1  6.07%
15. S=c1[nH][nH]c(=S)s1  6.23%
16. Cc1cc(SC2=C(O)C[C@@](CCc3ccc(N)cc3)(C(C)C)OC2=O)c(C(C)(C)C)cc1CO  6.82%
17. O=C(O)c1ccc2cc(O)ccc2c1  7.13%
18. CCCCOC(=O)C(C)Oc1ccc(Oc2ccc(C(F)(F)F)cn2)cc1 (stereo not given)  7.67%
19. CCCCC(CC)COCCC#N (stereo not given)  9.13%
20. C=CC(C)(O)CC/C=C(/C)CCC=C(C)C (stereo not given)  10.4%
21. C=CC(C)CCC=C(C)C (stereo not given)  10.7%
22. CCCCCO  11.6%
23. OCCc1ccncc1  13.1%
24. COC(=O)Cc1cccc2ccccc12  13.3%
25. CC(=O)c1cccnc1  14.6%
26. C[Si](C)(C)O[Si](C)(C)O[Si](C)(C)C  15.2%
27. CCC(C)C1N=C(C)C(C)S1 (stereo not given)  16.7%
28. CC(=O)CC/C=C(\C)CC/C=C(\C)CC/C=C(\C)CCC=C(C)C  17.1%
29. CCCCCCCCCCCCN1CCOCC1  19%
30. O=C(c1ccc(Cl)cc1)c1ccc(Cl)cc1  22.1%

For `Nc1nc(Cl)nc2c1ncn2[C@H]1C[C@H](O)[C@@H](CO)O1`, the Potency was “inactive”.
For `CCOC(C)OCC`, the Potency was “inactive”.

With `NC(=O)c1cc[n+](CC2=C(C(=O)[O-])N3C(=O)[C@@H](NC(=O)Cc4cccs4)[C@H]3SC2)cc1` the “activity, negative = cytotoxicity” value was 5.47% [at 39.1 µM].
